# Data published in the supplement of paper PMC8728848.
# This excerpt belongs to a sample that is enriched for the strongest signals.
# B1: Gal 2 (Homo sapiens), P05162 (protein)
# chain: MTGELEVKNMDMKPGSTLKITGSIADGTDGFVINLGQGTDKLNLHFNPRFSESTIVCNSLDGSNWGQEQREDHLCFSPGSEVKFTVTFESDKFKVKLPDGHELTFPNRLGHSHLSYLSVRGGFNMSSFKLKE
# B2: FBG5 (Homo sapiens), Q8NI29 (protein)
# chain: MGASVSRGRAARVPAPEPEPEEALDLSQLPPELLLVVLSHVPPRTLLGRCRQVCRGWRALVDGQALWLLILARDHGATGRALLHLARSCQSPARNARPCPLGRFCARRPIGRNLIRNPCGQEGLRKWMVQHGGDGWVVEENRTTVPGAPSQTCFVTSFSWCCKKQVLDLEEEGLWPELLDSGRIEICVSDWWGARHDSGCMYRLLVQLLDANQTVLDKFSAVPDPIPQWNNNACLHVTHVFSNIKMGVRFVSFEHRGQDTQFWAGHYGARVTNSSVIVRVRLS
# Columns and labels:
# Test in all cases: glycan array binding signal (z-score within array); higher = stronger binding
# Settings in all cases: glycan notation: IUPAC condensed, linker removed
# [1] = target: Fuc(a1-2)Gal(b1-3)GalNAc(b1-3)Gal(b1-4)Glc
# Procedure, shortened: (§1)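 From the Consortium for Functional Glycomics database, 3228 arrays were curated, keeping only those whose protein sequence was available. Binding is given as a within-array Z-score averaged across arrays sharing a protein sequence and across linkers. Negative Z-scores can be read as non-binding.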
# [2] = target: Fuc(a1-2)Gal(b1-3)GlcNAc(b1-3)Gal(b1-4)Glc
# Procedure, shortened: as §1
# [3] = target: Fuc(a1-2)Gal(b1-3)GlcNAc(b1-3)[Fuc(a1-2)Gal(b1-3)GlcNAc(b1-6)]GalNAc
# Procedure, shortened: as §1
# [4] = target: Fuc(a1-2)Gal(b1-3)[Fuc(a1-4)]GlcNAc(b1-2)Man(a1-3)[Fuc(a1-2)Gal(b1-3)[Fuc(a1-4)]GlcNAc(b1-2)Man(a1-6)]Man(b1-4)GlcNAc(b1-4)[Fuc(a1-6)]GlcNAc(b1-4)[Fuc(a1-6)]GlcNAc
# Procedure, shortened: as §1
# [5] = target: Fuc(a1-2)Gal(b1-4)GlcNAc(b1-3)Gal(b1-4)GlcNAc
# Procedure, shortened: as §1
# [6] = target: Fuc(a1-2)Gal(b1-4)GlcNAc(b1-3)Gal(b1-4)GlcNAc(b1-3)Gal(b1-4)GlcNAc
# Procedure, shortened: as §1
# [7] = target: Fuc(a1-2)Gal3S(b1-4)GlcNAc
# Procedure, shortened: as §1
# [8] = target: Fuc(a1-2)Gal6S(b1-4)Glc6S
# Procedure, shortened: as §1
# [9] = target: Fuc(a1-2)[Gal(a1-3)]Gal(b1-4)GlcNAc
# Procedure, shortened: as §1
# [10] = target: Fuc(a1-2)[Gal(a1-3)]Gal(b1-4)GlcNAc(b1-2)Man(a1-3)[Fuc(a1-2)[Gal(a1-3)]Gal(b1-4)GlcNAc(b1-2)Man(a1-6)]Man(b1-4)GlcNAc(b1-4)[Fuc(a1-6)]GlcNAc
# Procedure, shortened: as §1
# [11] = target: Fuc(a1-2)[GalNAc(a1-3)]Gal(b1-3)GlcNAc
# Procedure, shortened: as §1
# [12] = target: Fuc(a1-2)[GalNAc(a1-3)]Gal(b1-4)GlcNAc
# Procedure, shortened: as §1
# [13] = target: Fuc(a1-2)[GalNAc(a1-3)]Gal(b1-4)GlcNAc(b1-2)Man
# Procedure, shortened: as §1
# [14] = target: Fuc(a1-2)[GalNAc(a1-3)]Gal(b1-4)[Fuc(a1-3)]GlcNAc(b1-3)GalNAc
# Procedure, shortened: as §1
# Fuc(a1-3)GlcNAc = target: Fuc(a1-3)GlcNAc
# Procedure, shortened: as §1
# [15] = target: Gal(a1-3)Gal(b1-3)GlcNAc(b1-2)Man(a1-3)[Gal(a1-3)Gal(b1-3)GlcNAc(b1-2)Man(a1-6)]Man(b1-4)GlcNAc(b1-4)GlcNAc
# Procedure, shortened: as §1
# [16] = target: Gal(a1-4)Gal(b1-4)GlcNAc(b1-3)Gal(b1-4)Glc
# Procedure, shortened: as §1
# Gal(b1-3)Gal = target: Gal(b1-3)Gal
# Procedure, shortened: as §1
# [17] = target: Gal(b1-3)GalNAc(a1-3)[Fuc(a1-2)]Gal(b1-4)GlcNAc
# Procedure, shortened: as §1
# [18] = target: Gal(b1-3)GlcNAc(a1-3)Gal(b1-4)GlcNAc
# Procedure, shortened: as §1
# [19] = target: Gal(b1-3)GlcNAc(b1-3)Gal(b1-4)Glc
# Procedure, shortened: as §1
# [20] = target: Gal(b1-3)GlcNAc(b1-3)Gal(b1-4)GlcNAc
# Procedure, shortened: as §1
# [21] = target: Gal(b1-3)[Fuc(a1-4)]GlcNAc(b1-3)Gal(b1-4)[Fuc(a1-3)]GlcNAc
# Procedure, shortened: as §1
# [22] = target: Gal(b1-3)[Neu5Ac(b2-6)]GalNAc
# Procedure, shortened: as §1
# [23] = target: Gal(b1-4)GalNAc(a1-3)[Fuc(a1-2)]Gal(b1-4)GlcNAc
# Procedure, shortened: as §1
# [24] = target: Gal(b1-4)GlcNAc(b1-2)Man(a1-3)[Gal(b1-4)GlcNAc(b1-2)Man(a1-6)][GlcNAc(b1-4)]Man(b1-4)GlcNAc(b1-4)[Fuc(a1-6)]GlcNAc
# Procedure, shortened: as §1
# GalNAc(a1-3)Gal = target: GalNAc(a1-3)Gal
# Procedure, shortened: as §1
# Glc(a1-6)Glc(a1-6)Glc = target: Glc(a1-6)Glc(a1-6)Glc
# Procedure, shortened: as §1
# [25] = target: GlcNAc(a1-4)Gal(b1-4)GlcNAc(b1-3)Gal(b1-4)GlcNAc
# Procedure, shortened: as §1
# [26] = target: GlcNAc(b1-2)Man(a1-3)[GlcNAc(b1-4)][GlcNAc(b1-2)Man(a1-6)]Man(b1-4)GlcNAc(b1-4)GlcNAc
# Procedure, shortened: as §1
# [27] = target: GlcNAc(b1-3)[GlcNAc(b1-6)]GlcNAc(b1-4)GlcNAc
# Procedure, shortened: as §1
# [28] = target: GlcNAc(b1-6)Gal(b1-4)GlcNAc
# Procedure, shortened: as §1
# Man(b1-4)GlcNAc = target: Man(b1-4)GlcNAc
# Procedure, shortened: as §1
# [29] = target: Neu5Ac(a2-3)Gal(b1-3)[Fuc(a1-4)]GlcNAc
# Procedure, shortened: as §1
# [30] = target: Neu5Ac(a2-3)Gal(b1-4)GlcNAc(b1-3)Gal(b1-4)GlcNAc
# Procedure, shortened: as §1
# [31] = target: Neu5Ac(a2-3)Gal(b1-4)GlcNAc(b1-3)Gal(b1-4)GlcNAc(b1-3)Gal(b1-4)GlcNAc(b1-2)Man(a1-3)[Neu5Ac(a2-3)Gal(b1-4)GlcNAc(b1-3)Gal(b1-4)GlcNAc(b1-3)Gal(b1-4)GlcNAc(b1-2)Man(a1-6)]GalNAc
# Procedure, shortened: as §1
# [32] = target: Neu5Ac(a2-3)Gal(b1-4)[Fuc(a1-3)]GlcNAc(b1-3)Gal(b1-4)GlcNAc
# Procedure, shortened: as §1
# [33] = target: Neu5Ac(a2-6)Gal(b1-4)GlcNAc(b1-2)Man(a1-3)[GlcNAc(b1-4)][Neu5Ac(a2-6)Gal(b1-4)GlcNAc(b1-2)Man(a1-6)]Man(b1-4)GlcNAc(b1-4)GlcNAc
# Procedure, shortened: as §1
# [34] = target: Neu5Ac(a2-6)Gal(b1-4)GlcNAc(b1-2)Man(a1-6)[Man(a1-3)]Man(b1-4)GlcNAc(b1-4)GlcNAc
# Procedure, shortened: as §1
# [35] = target: Neu5Ac(a2-6)Gal(b1-4)GlcNAc(b1-3)Gal(b1-4)GlcNAc(b1-2)Man(a1-3)[Neu5Ac(a2-6)Gal(b1-4)GlcNAc(b1-3)Gal(b1-4)GlcNAc(b1-2)Man(a1-6)]GalNAc
# Procedure, shortened: as §1
# [36] = target: Neu5Ac(a2-6)Gal(b1-4)GlcNAc(b1-6)[Gal(b1-3)GlcNAc(b1-3)]Gal(b1-4)Glc
# Procedure, shortened: as §1
# [37] = target: Neu5Ac(b2-6)Gal(b1-4)GlcNAc
# Procedure, shortened: as §1
# [38] = target: Neu5Gc(a2-3)Gal(b1-4)[Fuc(a1-3)]GlcNAc
# Procedure, shortened: as §1
# [39] = target: Fuc(a1-2)[Gal(a1-4)]Gal(b1-4)GalNAc
# Procedure, shortened: as §1
# [40] = target: Fuc(a1-2)[GalNAc(a1-3)]Gal(b1-4)Glc
# Procedure, shortened: as §1
# [41] = target: Gal(b1-4)GlcNAc(b1-2)Man(a1-3)[Gal(b1-4)GlcNAc(b1-2)Man(a1-6)]Man(b1-4)GlcNAc(b1-4)GlcNAc
# Procedure, shortened: as §1
# Gal3S(b1-4)Glc6S = target: Gal3S(b1-4)Glc6S
# Procedure, shortened: as §1
# Gal3S6S(b1-4)GlcNAc = target: Gal3S6S(b1-4)GlcNAc
# Procedure, shortened: as §1
# Gal3S6S(b1-4)GlcNAc6S = target: Gal3S6S(b1-4)GlcNAc6S
# Procedure, shortened: as §1
# Gal6S(b1-4)Glc6S = target: Gal6S(b1-4)Glc6S
# Procedure, shortened: as §1
# GlcNAc(b1-3)Gal = target: GlcNAc(b1-3)Gal
# Procedure, shortened: as §1
# [42] = target: GlcNAc(b1-4)Gal(b1-4)GlcNAc
# Procedure, shortened: as §1
# [43] = target: Man(a1-2)Man(a1-3)[Man(a1-6)]Man(a1-6)[Man(a1-2)Man(a1-3)]Man(b1-4)GlcNAc(b1-4)GlcNAc
# Procedure, shortened: as §1
# [44] = target: Neu5Ac(a2-3)Gal(b1-3)GlcNAc
# Procedure, shortened: as §1
# [45] = target: Neu5Ac(a2-3)Gal(b1-3)GlcNAc(b1-3)Gal(b1-4)GlcNAc
# Procedure, shortened: as §1
# [46] = target: Neu5Ac(a2-3)Gal(b1-4)[Fuc(a1-3)]GlcNAc
# Procedure, shortened: as §1
# [47] = target: Neu5Ac(a2-3)Gal(b1-4)[Fuc(a1-3)]GlcNAc(b1-3)Gal
# Procedure, shortened: as §1
# [48] = target: Neu5Ac(a2-6)Gal(b1-4)GlcNAc
# Procedure, shortened: as §1
# [49] = target: Neu5Gc(a2-6)Gal(b1-4)GlcNAc
# Procedure, shortened: as §1
binder,measurement,setting,value
B1,glycan array binding signal (z-score),[1],3.12
same,glycan array binding signal (z-score),[2],2.35
same,glycan array binding signal (z-score),[3],-0.048
same,glycan array binding signal (z-score),[4],0.137
same,glycan array binding signal (z-score),[5],2.16
same,glycan array binding signal (z-score),[6],2.4
same,glycan array binding signal (z-score),[7],-0.17
same,glycan array binding signal (z-score),[8],-0.193
same,glycan array binding signal (z-score),[9],2.52
same,glycan array binding signal (z-score),[10],8.45
same,glycan array binding signal (z-score),[11],3.75
same,glycan array binding signal (z-score),[12],5.89
same,glycan array binding signal (z-score),[13],13.5
same,glycan array binding signal (z-score),[14],-0.08
same,glycan array binding signal (z-score),Fuc(a1-3)GlcNAc,-0.254
same,glycan array binding signal (z-score),[15],-0.222
same,glycan array binding signal (z-score),[16],-0.229
same,glycan array binding signal (z-score),Gal(b1-3)Gal,-0.268
same,glycan array binding signal (z-score),[17],9.48
same,glycan array binding signal (z-score),[18],-0.111
same,glycan array binding signal (z-score),[19],0.74
same,glycan array binding signal (z-score),[20],0.837
same,glycan array binding signal (z-score),[21],-0.269
same,glycan array binding signal (z-score),[22],-0.237
same,glycan array binding signal (z-score),[23],5.71
same,glycan array binding signal (z-score),[24],-0.215
same,glycan array binding signal (z-score),GalNAc(a1-3)Gal,-0.281
same,glycan array binding signal (z-score),Glc(a1-6)Glc(a1-6)Glc,-0.2
same,glycan array binding signal (z-score),[25],-0.28
same,glycan array binding signal (z-score),[26],-0.084
same,glycan array binding signal (z-score),[27],-0.396
same,glycan array binding signal (z-score),[28],-0.272
same,glycan array binding signal (z-score),Man(b1-4)GlcNAc,-0.273
same,glycan array binding signal (z-score),[29],-0.214
same,glycan array binding signal (z-score),[30],-0.292
same,glycan array binding signal (z-score),[31],0.02
same,glycan array binding signal (z-score),[32],-0.229
same,glycan array binding signal (z-score),[33],-0.169
same,glycan array binding signal (z-score),[34],-0.12
same,glycan array binding signal (z-score),[35],-0.008
same,glycan array binding signal (z-score),[36],-0.21
same,glycan array binding signal (z-score),[37],-0.244
same,glycan array binding signal (z-score),[38],-0.212
B2,glycan array binding signal (z-score),[1],-0.166
same,glycan array binding signal (z-score),[39],-0.19
same,glycan array binding signal (z-score),[40],0.967
same,glycan array binding signal (z-score),Fuc(a1-3)GlcNAc,0.417
same,glycan array binding signal (z-score),[21],-0.217
same,glycan array binding signal (z-score),[41],-0.102
same,glycan array binding signal (z-score),Gal3S(b1-4)Glc6S,0.206
same,glycan array binding signal (z-score),Gal3S6S(b1-4)GlcNAc,-0.009
same,glycan array binding signal (z-score),Gal3S6S(b1-4)GlcNAc6S,2.32
same,glycan array binding signal (z-score),Gal6S(b1-4)Glc6S,0.548
same,glycan array binding signal (z-score),GlcNAc(b1-3)Gal,-0.119
same,glycan array binding signal (z-score),[42],-0.095
same,glycan array binding signal (z-score),[43],-0.112
same,glycan array binding signal (z-score),Man(b1-4)GlcNAc,-0.205
same,glycan array binding signal (z-score),[44],-0.161
same,glycan array binding signal (z-score),[45],-0.162
same,glycan array binding signal (z-score),[46],-0.231
same,glycan array binding signal (z-score),[47],-0.244
same,glycan array binding signal (z-score),[48],-0.219
same,glycan array binding signal (z-score),[49],-0.248
